This is a sample that favours compounds with a hit; in the whole collection about 4.7% have one here.
ATG4B inh: inhibitors of human ATG4B cysteine protease; Q9Y4P1; inhibition, % at 8.33 µM; hit rate 0.51% among 340,000; AID 504462; ATG4B cleavage of LC3-PLA2, NBD-HPC fluorescence, 1 h; in the data active = inhibition above about 40%
Target sequence (Q9Y4P1 whole entry, looked up): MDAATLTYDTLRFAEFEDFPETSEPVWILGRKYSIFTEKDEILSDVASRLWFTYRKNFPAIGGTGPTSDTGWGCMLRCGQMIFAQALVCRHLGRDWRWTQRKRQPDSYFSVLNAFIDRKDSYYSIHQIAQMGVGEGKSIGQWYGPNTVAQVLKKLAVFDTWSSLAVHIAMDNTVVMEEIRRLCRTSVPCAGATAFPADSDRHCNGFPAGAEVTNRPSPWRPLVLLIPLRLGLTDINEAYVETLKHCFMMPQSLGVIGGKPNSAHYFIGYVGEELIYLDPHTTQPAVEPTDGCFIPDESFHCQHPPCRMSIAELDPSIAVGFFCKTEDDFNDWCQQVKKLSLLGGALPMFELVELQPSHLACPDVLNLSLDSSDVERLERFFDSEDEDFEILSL
PfHsp90 yeast 2: growth inhibition of yeast expressing Plasmodium Hsp90; S. cerevisiae expressing PfHsp90, BacTiter-Glo ATP, 48 h; yeast lacking PDR1 and PDR3 efflux regulators; inhibition, % at 9.4 µM; hit rate 0.32% among 310,000;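 active = every replicate shows inhibition above about 80%, whatever the replicate mean, limit read from the data; inconclusive = mean inhibition reaches the set limit but some replicate falls short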;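 note: 0% = DMSO neutral controls and 100% = 20 µM radicicol positive controls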
SKKanGAS inh: blocks kanamycin growth of S. pyogenes SKKanGAS strain; BacTiter-Glo, 6 h; inhibition, % at 7.5 µM; hit rate 1.3% among 300,000;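 active = mean replicate score, as percent of positive control median, at least 50; inconclusive = mean below 50 but one replicate at or above 50; inactive = mean and every replicate below 50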;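 note: strain carries kanamycin resistance gene driven by streptokinase promoter and grows in 40 µg/ml kanamycin; loss of luminescence reflects streptokinase promoter inhibition or plain growth inhibition; 0% = median of DMSO wells and 100% = positive control at its reference dose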
TIM10 inh: TIM10 yeast growth inhibition; S. cerevisiae TIM10 strain growth, BacTiter-Glo luminescence, 24 h; inhibition, % at 10 µM; hit rate 1.4% among 330,000;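 active = inhibition of 40% or more at the single tested concentration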;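 note: wild-type TIM10 isogenic control strain grown at permissive 25 °C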
tim10-1 inh: inhibits growth of tim10-1 mutant yeast. S. cerevisiae tim10-1 ts strain growth, BacTiter-Glo, 24 h. inhibition, % at 20 µM. hit rate 2.2% among 330,000;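 active = inhibition of at least 40%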;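 note: mutant grown at 25 °C; 0% = DMSO wells with yeast and 100% = wells holding no yeast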
tim23-1 inh: growth inhibitors of tim23-1 mutant yeast. S. cerevisiae tim23-1 growth, BacTiter-Glo luminescence, 24 h. inhibition, % at 20 µM. hit rate 1.3% among 330,000;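 active = growth inhibition of the mutant yeast at or above 50%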;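 note: temperature-sensitive mutant grown at 25 °C; plate controls were DMSO-treated mutant yeast for no effect and medium wells lacking yeast for full effect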
tim10-1 conf: tim10-1 yeast growth inhibition, confirmed; S. cerevisiae tim10-1 ts strain growth, BacTiter-Glo, 24 h; shares compounds with tim10-1 inh; inhibition, % at 20 µM; hit rate 56% among 7,400; AID 463213;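 active = inhibition of yeast growth at or above a set limit in either of two repeat tests at 20 µM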;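 note: tim10-1 mutant grown at permissive 25 °C to find synthetic lethal compounds; 0% = DMSO yeast wells and 100% = medium wells without yeast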
Numbers without * were called inactive; ? = inconclusive; . = no result shown; ! = not active in a repeat.

SMILES	ATG4B inh	PfHsp90 yeast 2	SKKanGAS inh	TIM10 inh	tim10-1 inh	tim23-1 inh	tim10-1 conf
CCOc1cc(C2Nc3cccc4cccc(c34)N2)ccc1O	-27	-6	14	32	51*	37	29
CC1CC(C)CN(CCCNC(=O)CCNC(=O)Cn2ccc3ccccc3c2=O)C1 (stereo not given)	-2	-12	-12	-9	-1	4	.
CN(C)CCCN1c2ccccc2CCc2ccc(Cl)cc21	12	8	2	17	53*	22	32*
CCc1ccc2oc(C(=O)N3CCN(c4ccccc4OC)CC3)cc(=O)c2c1	-3	6	3	12	48*	39	18
O=C(CCCc1c[nH]c2ccccc12)NCc1ccccc1F	-9	-5	-3	15	11	10	.
CCCC(=O)NC(c1ccc(N(C)C)cc1)c1ccc2cccnc2c1O (stereo not given)	4	1	39	-92	-26	42	.
O=C(c1ccc(Cl)cc1)[C@@H]1[C@@H]2C(=O)N(c3ccccc3)C(=O)[C@@H]2C2c3ccccc3C=NN21 (stereo not given in full)	-14	-12	-1	15	40*	41	23
Cc1ccc(NC(=O)CN2C(=O)S/C(=C\c3cccn3-c3cccc(C(=O)O)c3)C2=O)cc1C	22	6	21	4	-20	-24	.
Cc1cc(O)cc(O)c1C(=O)Cc1cscn1	-6	-5	-1	1	-1	-2	.
Cc1cccc(-n2ncc3c(NCc4ccc5c(c4)OCO5)ncnc32)c1	-1	-19	1	38	3	15	.
O=C(Nc1ccccc1)c1ccccc1Oc1ccc(C(F)(F)F)cc1[N+](=O)[O-]	9	-10	1	31	31	36	.
COc1ncccc1C(=O)NC1CCCc2c1cnn2-c1ccc(C)c(C)c1 (stereo not given)	7	-9	8	28	52*	34	15
O=C(CCNc1ccc(F)c(Cl)c1)c1ccco1	7	-14	-3	-8	0	-3	.
Cc1ccc(S(=O)(=O)/N=C2\C=C(NS(=O)(=O)c3ccccc3)C(=O)c3ccccc32)cc1	-1	-3	.	.	.	.	.
O=C1NC(=O)c2cc(Br)cc3cccc1c23	3	-53	-4	-12	-11	-8	.
O=C(O)Cc1ccc(C(=O)c2ccc(Cl)cc2)s1	-8	5	4	3	10	7	.
CCC(C(=O)n1cccc1C#N)c1ccccc1C (stereo not given)	5	14	.	5	0	17	.
Cc1onc(-c2cccc(Cl)c2Cl)c1C(=O)O/N=C(\N)c1ccc([N+](=O)[O-])o1	-3	-9	9	38	44*	40	2
CCOC(=O)CN1C(=O)S/C(=C\c2ccc(-c3cccc(C(=O)O)c3C)o2)C1=O	8	.	18	16	-5	-3	.
O=c1cc(C(F)(F)F)nc(SCc2cccc3ccccc23)[nH]1	36	-14	13	-3	40*	24	4
Cn1c2ccccc2c2nn(-c3ccccc3)c(=O)cc21	4	-11	13	21	33	49	.
Cc1cc(OCc2cc(C(=O)N(C)Cc3ccccn3)no2)cc(C)c1Cl	15	0	0	25	29	19	.
Cc1[nH][nH]c(=O)c1C(c1ccc(-c2ccccc2C(=O)O)o1)c1c(C)[nH][nH]c1=O	-4	-24	-1	.	.	.	.
COc1cc2c3c(c1)/C(=C1/SC(NC(C)=O)=NC1=O)C(=O)N3C(C)(C)C=C2C	1	35	13	30	62*	45	56*
N#C/C(=C/c1ccc(O)c([N+](=O)[O-])c1)C(=O)Nc1ccccc1	-9	-15	3	24	40*	25	23
SMILES	ATG4B inh	PfHsp90 yeast 2	SKKanGAS inh	TIM10 inh	tim10-1 inh	tim23-1 inh	tim10-1 conf
O=C(/C=C\Nc1ccc2c(c1)OCO2)c1cccs1	-4	-6	-3	40	22	48	.
Cc1ccc(N2CN=C(c3ccccc3)NC2=S)cc1	2	-16	0	4	44*	23	1
CC(C)c1cc(-c2cc(C(=O)NCc3ccccc3)on2)nc(NCC2CC2)n1	11	-31	28	16	44*	48	29
Fc1ccccc1CNc1cc(Cl)cc(Cl)c1	33	-8	73*	20	59*	26	65*
CCOC(=O)N1CCN(C(=O)c2cccc(N3C(=O)NC4CC3(C)Oc3ccc(Cl)cc34)c2)CC1 (stereo not given)	-1	-6	5	20	45*	5	11
c1cncc(-c2nc(N3CCOCC3)c3c4c(sc3n2)CCC4)c1	27	-10	-4	36	32	38	.
Nc1nnc(-c2ccccc2)s1	1	-1	-1	5	92*	21	8
Cc1ccc(S(=O)(=O)N2CCCCC2CCNC(=O)C(=O)NCCc2ccco2)cc1 (stereo not given)	-13	-16	-5	-17	24	34	.
Cc1cc(O)c(C(C[N+](=O)[O-])c2ccc(Cl)cc2Cl)c(=O)o1 (stereo not given)	4	.	0	27	43*	27	26
COc1ccc(NC(=O)CSc2nnnn2C2CCCCC2)cc1	-4	-2	-3	-16	16	6	.
COC(=O)C1(Cc2cc(-c3ccccc3)no2)CCN(C(=O)OC(C)(C)C)CC1	-10	-8	0	21	43*	29	34*
O=C(NC1CCCCCC1)c1ccc[nH]c1=S	3	1	6	16	44*	7	30
O=C(c1cc(-c2ccccc2O)on1)N1CCc2ccccc2C1	32	6	14	4	22	13	.
CC(/C=C1\SC(=S)N(NC(=O)c2cccc(O)c2)C1=O)=C\c1ccccc1	32	-100	31	11	51*	42	31*
COc1cc(C2C(C#N)=C(C)NC3=C2C(=O)CC(C)(C)C3)cc(OC)c1O (stereo not given)	2	5	-1	1	8	9	.
O=C(Nc1ncc([N+](=O)[O-])s1)c1cccs1	2	54	8	22	43*!	32	38*
COC(=O)c1ccc(Sc2nnnn2-c2ccccc2)c([N+](=O)[O-])c1	7	4	0	25	50*	42	35*
COc1ccc(NS(=O)(=O)c2ccc(S(=O)(=O)N3CCCC3)cc2)cc1	9	6	-3	3	5	14	.
